Shown is part of a subset that was picked to be rich in hits.
EZH2 inh: EZH2 (human) methyltransferase inhibition; Q15910; 57,000 compounds, 0.35% hits; inhibition, % at 12.5 µM; PRC2 H3K27 methylation, DELFIA TRF, 1 h;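 active = mean inhibition of replicates at least 50% and every single replicate also reaching 50%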;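 also: dimethyl H3K27 on biotinylated H3 21-44 peptide detected by antibody; plate controls were median neutral control wells for no effect and median positive control wells for full effect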
Target sequence (Q15910 whole entry, looked up): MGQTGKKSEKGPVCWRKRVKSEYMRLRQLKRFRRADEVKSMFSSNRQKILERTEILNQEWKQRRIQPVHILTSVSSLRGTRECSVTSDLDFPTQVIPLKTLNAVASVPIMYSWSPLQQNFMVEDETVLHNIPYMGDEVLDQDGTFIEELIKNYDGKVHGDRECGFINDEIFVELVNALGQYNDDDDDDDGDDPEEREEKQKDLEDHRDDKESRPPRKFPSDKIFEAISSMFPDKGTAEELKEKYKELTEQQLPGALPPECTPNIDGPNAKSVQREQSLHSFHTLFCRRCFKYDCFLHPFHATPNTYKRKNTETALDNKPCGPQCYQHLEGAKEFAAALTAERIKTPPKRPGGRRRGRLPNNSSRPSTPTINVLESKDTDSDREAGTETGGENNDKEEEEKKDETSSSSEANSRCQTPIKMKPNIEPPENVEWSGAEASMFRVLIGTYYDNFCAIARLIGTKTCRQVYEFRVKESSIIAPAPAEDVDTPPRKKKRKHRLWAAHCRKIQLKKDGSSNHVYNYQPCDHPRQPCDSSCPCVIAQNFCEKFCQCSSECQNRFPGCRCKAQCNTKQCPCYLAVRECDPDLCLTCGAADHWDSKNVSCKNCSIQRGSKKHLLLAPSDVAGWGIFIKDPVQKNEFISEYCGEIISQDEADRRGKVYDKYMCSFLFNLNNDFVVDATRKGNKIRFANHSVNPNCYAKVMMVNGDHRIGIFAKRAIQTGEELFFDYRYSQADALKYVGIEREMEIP
* = called active by the depositor.

SMILES | EZH2 inh
CC(CC[C@]1(C)C2CCC=C(CO)[C@]2(C)CC[C@H]1C)CC(=O)O (stereo partly specified) | 15
COc1cc(O)c(CC=C(C)C)cc1C(=O)/C=C/c1ccc(O)c(CC=C(C)C)c1 | 24
COc1cc(OC)c2c(c1O)OC(c1ccccc1)CC2=O (stereo unspecified) | 72*
CCn1c(SCC(=O)Nc2sc3c(c2C#N)CCCC3)nnc1-c1cccc(Cl)c1 | 13
COC(=O)c1ccc(C)c(NC(=O)CN(c2cc(Cl)c(Cl)cc2Cl)S(C)(=O)=O)c1 | 6
O=C(Cn1cnc2sc3c(c2c1=O)CCCC3)Nc1ccccc1Br | 6
CN(CC(=O)Nc1cccc(I)c1)S(=O)(=O)c1ccc(Cl)cc1 | 53*
Oc1ccc([C@@H]2Oc3cc(O)cc(O)c3C[C@@H]2O)cc1 | 89*
C[C@@H]1O[C@@H](O[C@@H]2[C@@H](O)[C@H](OCCc3ccc(O)c(O)c3)O[C@H](CO[C@@H]3OC[C@](O)(CO)[C@H]3O)[C@H]2OC(=O)/C=C/c2ccc(O)c(O)c2)[C@H](O[C@@H]2OC[C@H](O)[C@H](O)[C@H]2O)[C@H](O)[C@H]1O | 68*
Cc1ccc(S(=O)(=O)N(CC(=O)O)c2cc(Cl)ccc2C)cc1 | 0
CC(=O)Nc1ccc(NC(=O)CN(C)S(=O)(=O)c2ccc(Cl)cc2)cc1 | -4
C[C@H]1CN([C@@H](C)CO)C(=O)c2cc(-c3cccc(F)c3)cnc2O[C@H]1CN(C)C(=O)C1CC1 | 7
CCCc1cc(=O)oc2cc(OCc3cc(C(=O)O)oc3C)ccc12 | -8
C[C@H]1[C@H](C)CC[C@]2(C(=O)O)CC[C@]3(C(=O)O)C(=CCC4[C@@]5(C)CC[C@H](O[C@@H]6O[C@@H](C)[C@H](O)[C@@H](O)[C@H]6O)C(C)(C)C5CC[C@]43C)[C@H]12 (stereo partly specified) | 19
COc1ccc(OC)c(S(=O)(=O)N2CCC(C(=O)Nc3ccc(OC)c(Cl)c3)CC2)c1 | 1
Cc1cc(C)c(S(=O)(=O)N(C)CC(=O)Nc2ccccc2F)c(C)c1 | 6
COC(=O)c1ccccc1NC(=O)c1cccc(NC(=O)COc2ccccc2)c1C | 17
CC(Oc1cccc(Cl)c1)c1nc(-c2cccnc2)no1 (stereo unspecified) | -3
COc1ccc2c(=O)ccoc2c1 | 8
O=C(NCSCc1cccc(C(F)(F)F)c1)Nc1ccc(F)c(Cl)c1 | 56*
C[C@@H]1O[C@@H](O[C@@H]2CC[C@@]3(C)C(CC[C@]4(C)C3CC=C3[C@@H]5CC(C)(C)CC[C@]5(C(=O)O[C@@H]5O[C@H](CO)[C@@H](O)[C@H](O)[C@H]5O)CC[C@]34C)[C@]2(C)CO)[C@H](O)[C@H](O[C@@H]2OC[C@@H](O)[C@H](O)[C@H]2O)[C@H]1O (stereo partly specified) | -5
CC1(C)CC(=O)C(C=NCCN2CCN(C(=O)Nc3ccc(Cl)c(Cl)c3)CC2)=C(O)C1 | 3
C/C=C/[C@@H](CCn1cc(CCO)nn1)[Si](C)(C)c1ccc(OC)cc1 | 13
COc1ccccc1-n1c(SC(C)C(=O)N2CCCCC2)nc2ccc(I)cc2c1=O (stereo unspecified) | -5
CCN(CC(=O)Nc1ccc(C(N)=O)cc1)S(=O)(=O)c1ccc(Br)cc1 | -11
SMILES | EZH2 inh
COc1ccc(S(=O)(=O)Nc2cccnc2)cc1C(=O)O | -11
CNC(=O)c1cc(Oc2ccc(NC(=O)Nc3ccc(Cl)c(C(F)(F)F)c3)cc2)ccn1 | 57*
N#Cc1c(-c2ccco2)nc(SCC(=O)Nc2ccc(I)cc2)[nH]c1=O | 54*
COC(=O)c1ccc(C2C(C(=O)c3ccco3)C(=O)C(=O)N2Cc2ccco2)cc1 (stereo unspecified) | -7
O=C(CSc1n[nH]c(-c2ccco2)n1)Nc1ccc(F)cc1 | 0
COC(=O)c1ccccc1NC(=O)CNC(=O)c1ccccc1 | -7
O=C(OCC1OC(Oc2ccc(O)cc2COC(=O)C2(O)C(O)CCC(=O)C2O)C(O)C(O)C1O)c1ccccc1 (stereo unspecified) | 22
COC(=O)c1cc(NC(=S)NCc2cccnc2)cc(C(=O)OC)c1 | -9
O=C(CSc1nnc(-c2ccc(Cl)cc2)o1)Nc1cc(C(F)(F)F)ccc1Cl | -8
COC(=O)c1ccccc1NC(=O)c1ccc(NC(=O)C(C)Oc2ccccc2)cc1 (stereo unspecified) | 4
Cc1cc(C)nc(NS(=O)(=O)c2ccc(Nc3nc(-c4ccc(F)cc4)cs3)cc2)n1 | 58*
Cc1cc(=O)c2c(O)c3c(O)cc(O)c4c5c(O)cc(O)c6c(O)c7c(=O)cc(C)c8c1c2c(c34)c(c65)c78 | 64*
O=C1O[C@H](c2ccccc2)[C@H](c2ccccc2)N2[C@H]1[C@@H](C(=O)O)[C@]1(C(=O)Nc3ccc(C#CC4(O)CCCCCC4)cc31)[C@H]2c1ccccc1OCCO | 60*
CC1OC(Oc2ccc(-c3cc(=O)c4c(O)cc(OC5OC(CO)C(O)C(O)C5O)cc4o3)cc2)C(O)C(O)C1O (stereo unspecified) | 9
CCN1CCN(C(=O)C(C)N(c2ccccc2)S(C)(=O)=O)CC1 (stereo unspecified) | 4
Cc1ccc(S(=O)(=O)NC(C)C(=O)Nc2ccc(Oc3ccccc3)cc2)cc1 (stereo unspecified) | 18
CC(=O)c1cc(C)c(O)c(COC2OC(CO)C(O)C(O)C2O)c1O (stereo unspecified) | 18
O=C(CN1CCN(S(=O)(=O)c2cccc([N+](=O)[O-])c2)CC1)Nc1ccc(F)cc1 | 1
C[C@H]1CN([C@@H](C)CO)S(=O)(=O)c2ccc(C#CC(C)(C)O)cc2O[C@@H]1CN(C)C(=O)C1CC1 | 4
COc1cc2c(cc1O)C1(O)Cc3ccc4c(c3C1N(C)CC2)OCO4 (stereo unspecified) | 8
Cc1cccc(-c2nnc(SCC(=O)Nc3ccc(Br)cc3F)o2)c1 | 9
CC(=O)c1cccc(NC(=O)CSc2nc(-c3ccccc3)c(-c3ccccc3)o2)c1 | 31
COC(=O)c1ccc(NC(=O)CCC(=O)c2ccc(OC)cc2)cc1 | -1
O=c1c2c3c(sc2nc(SCc2nc(-c4cccs4)no2)n1-c1ccccc1)CCCC3 | 3
O=C(NO)c1ccc(C(=O)N/N=C/c2ccccc2C(=O)O)cc1 | 5
SMILES | EZH2 inh
CCOC(=O)c1c(NC(=O)Cn2nnc(-c3ccccc3)n2)sc2c1CCCC2 | 13
COc1ccc(OC)c(NC(=O)COc2ccc([N+](=O)[O-])cc2)c1 | -1
CCOC(=O)c1c(-c2ccc(C)cc2)csc1NC(=O)c1cccc(OC(C)=O)c1 | 1
N#Cc1c(C(F)(F)F)cc(-c2cccs2)nc1SCC(=O)Nc1c(F)cccc1F | -8
CC(=O)c1cccc(NC(=O)NCc2cc(C)n(C)n2)c1 | 1
COc1cccc(C#Cc2cnc3c(c2)C(=O)N([C@@H](C)CO)C[C@H](C)[C@H](CN(C)C(=O)C2CCC2)O3)c1 | 12
Cc1ccc(C)c(NC(=O)CSc2n[nH]c(-c3ccccc3)n2)c1 | -1
COc1ccccc1C1CC(c2ccc(C)cc2)=NN1C(=O)CCC(=O)O (stereo unspecified) | -11
Brc1ccc2noc(-c3ccccc3)c2c1 | 63*
Cc1ccc(/C=C/c2ccc(=O)n(Cc3ccccc3Cl)n2)cc1 | 70*
